Assay outcomes (PubChem BioAssay)
The list is not random: actives were taken first. Their share in the collection is about 3.5%.
GPR151 ag = human GPR151 activation; activation, % at 11.2 µM; 1% of 650,000 active; PathHunter beta-arrestin GPR151 cells, luminescence; Q8TDV0; AID 1508602; in the data active = activation above about 4.9%;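 note: 0% = median of compound wells and 100% = cells with positive control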
FBW7 act = activators of human E3 ligase FBW7; Q969H0; AlphaScreen FBW7–phospho-cyclin E peptide binding, activator screen; normalized activity (activation), % at 26.1 µM; 0.13% of 650,000 active; in the data active = normalized activity above about 1.9%;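 note: purified mutant Fbw7 with reduced substrate affinity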
TEAD-YAP inh = TEAD-YAP interaction inhibition; inhibition, % at 9.12 µM; 1.4% of 640,000 active; HEK-TIYL cells, TEAD-Gal4/YAP UAS-luciferase luminescence; in the data active = inhibition above about 32%;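 note: 0% = median of test compound wells and 100% = reference inhibitor wells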
MITF inh = blocks human microphthalmia-associated transcription factor. O75030. AlphaScreen MITF homodimerization, bead proximity signal. inhibition, % at 2.6 µM. 0.91% of 650,000 active. AID 1259374; in the data active = inhibition above about 50%;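 note: 0% = vehicle wells with protein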
Target sequence (O75030 whole entry, looked up): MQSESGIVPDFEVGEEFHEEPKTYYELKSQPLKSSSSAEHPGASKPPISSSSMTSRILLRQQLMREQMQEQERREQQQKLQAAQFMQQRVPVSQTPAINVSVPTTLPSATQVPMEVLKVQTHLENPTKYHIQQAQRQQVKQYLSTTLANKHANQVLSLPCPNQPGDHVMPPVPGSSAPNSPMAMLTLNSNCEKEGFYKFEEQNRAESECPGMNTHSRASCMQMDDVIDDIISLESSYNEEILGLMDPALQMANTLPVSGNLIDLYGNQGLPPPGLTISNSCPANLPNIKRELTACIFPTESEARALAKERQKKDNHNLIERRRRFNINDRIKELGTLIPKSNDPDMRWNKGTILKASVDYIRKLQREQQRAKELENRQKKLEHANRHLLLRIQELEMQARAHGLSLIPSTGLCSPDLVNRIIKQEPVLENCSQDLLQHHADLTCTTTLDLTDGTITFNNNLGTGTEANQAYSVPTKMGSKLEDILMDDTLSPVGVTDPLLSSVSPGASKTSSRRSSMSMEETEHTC
GPR151 confirm = human GPR151 activation, confirmation screen; 6,700 tested, under 10 active; activation, % at 11.2 µM; shares compounds with GPR151 ag; GPR151 PathHunter beta-arrestin cells, luminescence, 90 min; % of EA-reagent control over plate median;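 active = mean percent activation across replicates above the confirmation screen cutoff of 4.91%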
GPR119 ag = activates human GPR119 in a GPR151 counter-screen. activation, % at 11.2 µM. GPR119 PathHunter beta-arrestin cells, luminescence, 90 min; 0 = compound-well median, 100 = enzyme-acceptor control. AID 1508611. shares compounds with GPR151 ag. 0.3% of 6,700 active;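 active = mean percent activation in the counterscreen above 29.09%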;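 note: counterscreen on off-target GPR119 to flag nonselective hits from the GPR151 activator screen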
Active calls of the source: *; nt = not tested or not shown; ! = not active in a repeat.

SMILES	GPR151 ag	FBW7 act	TEAD-YAP inh	MITF inh	GPR151 confirm	GPR119 ag
COc1ccccc1NC(=O)CN1CCN(c2nccn2-c2ccc(C)cc2)CC1	-1	0	-2	12	nt	nt
O=C(NCc1ccncc1)c1ccc(OC2CCN(C3CCOCC3)CC2)cc1	0	0	2	-2	nt	nt
O=c1c2ccccc2nc(SCc2ccncc2)n1CC1CCCO1 (stereo unspecified)	6.2*	0	5	-2	1	16
COc1cc(C=O)ccc1OCC(=O)Nc1ccccc1C(=O)c1ccccc1	5.8*	0	-1	15	0	1
Cc1ccc(Nc2c(N)c(=O)oc3ccccc23)cc1	17*	0	-10	8	0	-5
COc1ccc(NC(=O)COc2cccc(C)c2)c([N+](=O)[O-])c1	6.9*	0	-33	21	0	11
CC1(C)CC(NC(=O)c2cc(Cl)c(Cl)cc2C(=O)O)CC(C)(C)N1	1	0	4	4	nt	nt
COc1ccc(C(=O)Oc2ccc(C=C3C(=O)NC(=O)NC3=O)cc2OC)cc1	-2	-1	8	9	nt	nt
O=C1NC2(CCN(C(=O)c3nccc4ccccc34)CC2)Nc2ccccc21	0	0	14	-7	nt	nt
CC1=C(C)/C(=N/OC(=O)c2ccc(C)cc2)C=CC1=O	7.0*	0	-2	2	0	12
COC(=O)c1cccc(NC(=O)C2COc3ccccc3O2)c1 (stereo unspecified)	5.0*	0	-49	-12	-1	-12
COc1ccc(N2CCN(C3CCCN(C(=O)c4csc(SC)n4)C3)CC2)cc1 (stereo unspecified)	4.9*	0	-1	5	1	9
Cc1ccc2c(c1)-c1c(ssc1=S)C(C)(C)N2C(=O)c1ccccc1Cl	6.2*	-1	-4	29	0	24
Cc1sc2ncnc(Nc3cccc([N+](=O)[O-])c3)c2c1C	-2	0	-4	1	nt	nt
CN(C)S(=O)(=O)c1ccc(Cl)c(NC(=O)CN2CCNC(=O)C2)c1	5.2*	0	-8	-14	0	7
Cc1nc(N)n2c(SCC(=O)Nc3ccc(F)cc3)nnc2c1Cc1ccccc1	0	0	-4	-4	nt	nt
C=CCOCC(O)Cn1c(N(C)C)nc2c1c(=O)[nH]c(=O)n2C (stereo unspecified)	-1	0	-2	-5	nt	nt
O=C(/C=C\Nc1cccc(F)c1)c1cccs1	-2	0	-4	8	nt	nt
CN1C(=O)/C(=C/c2ccccc2OS(C)(=O)=O)SC1=S	5.7*	0	9	16	0	-11
CN(C(=O)c1cn(C)c(=O)c2ccccc12)C1CCCCC1	-1	0	-3	9	nt	nt
CC(C)n1cnc2c(NC3CC3)nc(Nc3ccccn3)nc21	0	0	25	3	nt	nt
CCCCC/C=C\C/C=C\C/C=C\CCCCCCC(=O)OCC	9.1*	nt	nt	4	0	4
CCOC(=O)COc1nc(C)c(Br)c(COC)c1C#N	-1	0	-4	-2	nt	nt
O=S(=O)(c1ccc2c(c1)N=Cc1c(nc3sccn13)O2)N1CCOCC1	0	0	-9	6	nt	nt
CC(C)CCn1c(=O)c2sccc2n2c(CCCC(=O)O)nnc12	5.2*	0	1	14	0	-2
SMILES	GPR151 ag	FBW7 act	TEAD-YAP inh	MITF inh	GPR151 confirm	GPR119 ag
Cc1cc(NC(=O)C(C)n2cc([N+](=O)[O-])cn2)ccc1Br (stereo unspecified)	5.2*	0	-3	10	1	9
CC1CCCN(S(=O)(=O)c2ccc([N+](=O)[O-])cc2)C1 (stereo unspecified)	5.7*	0	-4	4	1	2
CCN1CCN(C(=O)C(CC(C)C)N2Cc3ccccc3C2=O)CC1 (stereo unspecified)	5.5*	0	-5	1	0	-2
COc1ccc(NC(=O)Cn2cnc3c2c(=O)n(C)c(=O)n3C)c2ncccc12	-1	0	-8	23	nt	nt
O=C(O)CC(c1ccco1)N1C(=O)C2C3C=CC(C3)C2C1=O (stereo unspecified)	0	1	-1	25	nt	nt
CCC(C)c1ccc(NC(=O)N2CCOCC2)cc1 (stereo unspecified)	5.4*	0	-57	12	-1	-8
Cc1cccc(NC(=O)c2cc(N3C(=O)CCC3=O)ccc2N2CCCCC2)c1	8.2*	0	4	-14	0	9
O=C(CSc1nnc(SCC(=O)NC2CCCCC2)s1)NC1CCCCC1	2	0	-6	1	nt	nt
C=CCOc1ccccc1/C=C1\C(=O)ON=C1c1ccc([N+](=O)[O-])cc1	5	1	3	10	nt	nt
CCOc1ccccc1CN1CCN(S(=O)(=O)CC)CC1	1	0	7	29	nt	nt
O=C(Nc1ccc(-c2nc3ncccc3o2)cc1)c1sc2ccccc2c1Cl	-1	0	-3	-3	nt	nt
CCC(=O)NNc1nc2ccc(OC)cc2s1	6.3*	1	3	-9	1	6
Cc1cccc(CSc2nc(=O)n3ccccc3n2)c1	5.2*	0	-10	-7	-1	0
COc1ccc(C(=O)On2c(-c3cccc(Cl)c3)nc3ccccc3c2=O)cc1Br	-1	0	-3	-7	nt	nt
Cc1ccc2sc(-c3ccc(NC(=O)c4ccc(Br)cc4)cc3)nc2c1	2	0	-6	12	nt	nt
COc1ccc(-c2cnc3c(Nc4cc(OC)c(OC)c(OC)c4)nccn23)cc1	1	0	-8	-3	nt	nt
COCC(=O)NCCNc1nc2ccc(OC)cc2cc1C#N	7.2*	0	-11	6	1	-1
COc1ccc(CCNc2cc(C)nc(Nc3ccc(-n4ccnc4)cc3)n2)cc1	5.3*	0	77*	20	3	54*
O=S(=O)(Nc1cccc(N2CCC(NCCn3ccnc3)CC2)c1)c1ccc(F)cc1	0	0	6	-2	nt	nt
CCOC(=O)c1c(-c2ccc(F)cc2)csc1NC(=O)CN1CCOCC1	0	0	-2	-6	nt	nt
CCOc1ccc(NC(=O)Cn2nnc(-c3ccc(N)cc3)n2)cc1	-1	0	4	10	nt	nt
C/C=C/C(=O)N1c2cc(C)c(C)cc2C(C)=CC1(C)C	0	1	0	2	nt	nt
CC(c1ccccc1)C1CC(=O)N(Cc2ccccc2)C1=O (stereo unspecified)	22*	0	4	-1	-1	4
CN(C1=C(NCCO)C(=O)c2ccccc2C1=O)c1ccccc1	0	0	3	24	nt	nt
NC(=O)c1ccc(Nc2nccc(-c3ccc(Cl)cc3)n2)cc1	5.6*	0	23	8	0	15
